In the supplement of paper PMC6555819 one finds PBM binding z-score data, which are given here for seven sequences.

Holding throughout (assay): PBM binding z-score (relative to random genomic background probes); higher = stronger binding; sequences stand for … in GC…GCGATTGACAGCGTAGAATGAAGG
For assay [1], the system named is PPARg:RXRa DBDmut IVT, anti-RXR (DBD mutation: RXRa K156A/R161A, NR concentration 270 nM, RXRa partner concentration 90 nM). Summed up: (§1)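 Random background probes are the reference for binding z-scores. These scores derive from regression-normalized fluorescence on custom Agilent 4×180K protein-binding microarrays incubated 1 h with ligand-free nuclear receptor dimers. Binding was detected with antibodies against each partner (one per run).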

For assay [2], the system named is PPARg:RXRa IVT, anti-PPARg (NR concentration 270 nM, RXRa partner concentration 90 nM). The procedure, abridged:
as §1

Assay [3] has as its system PPARg DBDmut:RXRa IVT, anti-PPARg (DBD mutation: PPARg1 K132A/R137A, NR concentration 270 nM, RXRa partner concentration 90 nM). The procedure, abridged: as §1
In assay [4] the test system is PPARg DBDmut IVT, anti-PPARg (DBD mutation: PPARg1 K132A/R137A, NR concentration 270 nM). The procedure, abridged: as §1
The subject of assay [5] is PPARg homodimer (NR concentration 180 nM). The procedure, abridged:
as §1

In assay [6] the test system is PXR:RXRa (NR concentration 270 nM, RXRa partner concentration 90 nM). Summed up:
as §1

In assay [7] the test system is PXR homodimer (NR concentration 270 nM). The procedure, abridged: as §1
In assay [8] the test system is RARa:RXR (NR concentration 270 nM, RXRa partner concentration 90 nM). The procedure, abridged:
as §1

The subject of assay [9] is RARa homodimer (NR concentration 270 nM). Summed up:
as §1

The subject of assay [10] is RARb:RXRa (NR concentration 270 nM, RXRa partner concentration 90 nM). Summed up: as §1
Assay [11] relates to RARb homodimer (NR concentration 270 nM). The procedure, abridged: as §1
The test system of assay [12] is RARg:RXRa (NR concentration 270 nM, RXRa partner concentration 90 nM). Summed up: as §1
Assay [13] concerns RARg homodimer (NR concentration 270 nM). The procedure, abridged:
as §1

The test system of assay [14] is RXRa DBDmut IVT, anti-RXR (DBD mutation: RXRa K156A/R161A, NR concentration 90 nM). Summed up: as §1
In assay [15] the test system is RXRa homodimer (NR concentration 180 nM). Summed up:
as §1

Assay [16] relates to THRa:RXRa (NR concentration 90 nM, RXRa partner concentration 90 nM). Summed up: as §1
For assay [17], the system named is THRa homodimer (NR concentration 90 nM). The procedure, abridged: as §1
The subject of assay [18] is VDR homodimer (NR concentration 270 nM). The procedure, abridged:
as §1

For TGTCAAAGTTCATAGGTAACGTAAGTATCCACAC, the PBM binding z-score in assay [1] was found to be 0.217; in assay [2] it was 4.39; in [3], 1.15; in assay [4], 2.16; in assay [5], 1.89; in [6], 5.05. The PBM binding z-score in assay [7] amounted to 3.32; in assay [8], 4.15; in assay [9], 0.391; in assay [10], 4.9; in assay [11], 3.62; in assay [12], 5.31. Further, the PBM binding z-score was 5.2 in assay [13]; 4.28 in assay [14]; 5.16 in assay [15]; 2.58 in [16]; -0.00989 in [17]; 4.46 in assay [18].
Turning to TCTTGTAGATGAATAGAGGTTAAGAAAGTGCGCT, the PBM binding z-score in [1] was 2.5; in [2], 1.18; in [3], 0.58; in assay [4], 0.95; in [5], 0.765; in [6], 3.01. The PBM binding z-score in assay [7] amounted to 0.505; in assay [8], 1.86; in [9], 1.12; in assay [10] it was 1.01; in assay [11], 1.19; in assay [12], 0.961. Further, the PBM binding z-score stood at 0.531 in assay [13]; 1.66 in [14]; 1.68 in [15]; 1.72 in assay [16]; 0.0374 in [17]; 0.264 in [18].
With CCGACTGGGGCAGAAAGGTTACCATCCCATCCGG, the PBM binding z-score in assay [1] was 1.51; in assay [2], 1.69; in [3], -0.348; in assay [4], -1.37; in assay [5] it was 0.985; in assay [6], 0.837. Besides, the PBM binding z-score is -0.375 in assay [7]; 1.61 in assay [8]; -0.144 in assay [9]; 1.89 in assay [10]; 2.3 in [11]; 1.44 in assay [12]. The PBM binding z-score is 1.19 in assay [13]; -1.13 in assay [14]; 1.48 in [15]; 0.817 in assay [16]; -0.666 in [17]; -0.162 in assay [18].
With CGAACGACGGCATGAGTTGATAGCAAATGCCGAT, the PBM binding z-score was -1.05 in [1]; -1.08 in assay [2]; -1.17 in assay [3]; -0.517 in assay [4]; -0.497 in [5]; -0.722 in [6]. Further, the PBM binding z-score was -0.155 in [7]; -0.909 in assay [8]; -0.629 in [9]; -1.05 in assay [10]; -1.1 in assay [11]; -0.397 in assay [12]. The PBM binding z-score is -0.191 in assay [13]; -0.218 in assay [14]; -0.57 in assay [15]; -0.799 in assay [16]; -1.12 in [17]; -0.0876 in assay [18].
TATACAGGGTCAAAGGCCAGAGTGCGAATGTCGA: the PBM binding z-score in assay [1] came to 2.54; in [2] it was 4.9; in [3], 2.49; in [4] it was 2.56; in assay [5] it was 5.37; in assay [6] it was 4.79. For the same sequence, the PBM binding z-score stood at 1.14 in assay [7]; 6.61 in assay [8]; 1.49 in [9]; 4.59 in [10]; 3.58 in assay [11]; 5.91 in [12]. The PBM binding z-score in assay [13] stood at 5; in assay [14], 3.25; in assay [15], 7.4; in [16] it was 3.57; in assay [17], 0.842; in assay [18], 3.38.
Consider CCTAGTCGGTCAAGGTCACACACGCTATAGGTAC, for which the PBM binding z-score in assay [1] is 4.58; in assay [2] it was 5.27; in [3], 0.742; in assay [4], 0.895; in assay [5], 3.81; in [6] it was 4.4. Besides, the PBM binding z-score in [7] is 1.97; in assay [8], 4.9; in assay [9], 2.62; in [10], 4.51; in [11] it was 4.9; in assay [12], 5.15. The PBM binding z-score was 5.64 in assay [13]; 2.13 in assay [14]; 4.64 in [15]; 4.26 in assay [16]; 4.28 in [17]; 3.91 in [18].
With ATCGAAAGGTCGTGAGGTGCGTATACAGAAAGGC, the PBM binding z-score turned out to be 0.0193 in [1]; 1.75 in assay [2]; 0.734 in [3]; 0.404 in assay [4]; 1.37 in [5]; 2.98 in assay [6]. In addition, the PBM binding z-score in assay [7] worked out at 0.197; in assay [8] it was 3.01; in assay [9], 0.318; in [10], 3.85; in assay [11], 2.59; in assay [12] it was 4.2. The PBM binding z-score is 3.57 in [13]; 1.16 in assay [14]; 4.65 in assay [15]; 2.45 in [16]; -0.17 in assay [17]; 1.59 in assay [18].
